Experiment [1] deals with Lysosomal acid glucosylceramidase (Homo sapiens) (UniProt P04062). In words: Glucocerebrosidase-p2 (AID 348; in the data active = potency below about 10 µM; note: potency is the fitted concentration of half-maximal effect). The following applies: purified GBA, blue fluorogenic substrate, 40 min. In a few lines:
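Compounds titrated from 0.6 nM upwards against 0.2 nM enzyme in pH 5.9 citric acid/KH2PO4, taurocholate, tween-20; blue fluorogenic substrate 80 uM, 40 min room temperature, stopped and read Ex 365/Em 440 for AC50.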

Experiment [2] is described as follows: AP1 Signaling Pathway (AID 357; active = well fitted curve in either direction with a large enough effect, not every such curve was filed as active; note: % is set by controls: 0 for no effect and ±100 for the full control effect). The settings on record: ME-180 AP-1-bla reporter, EGF-induced, beta-lactamase ratio, 5 h; at 7.69 µM (top of the series) unless noted. A digest of the protocol: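 Read-out was the 460nm/530nm emission ratio (excitation 405nm) after CCF4 loading for 2.5 hours at room temperature. Cells carried an AP-1-driven beta-lactamase reporter, were stimulated with EC50 EGF plus compound for 5 hours, and AC50 values came from titrations.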

Experiment [3] is described as follows: NFAT Signaling Pathway (AID 444; active = well fitted curve in either direction with a large enough effect, not every such curve was filed as active;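 note: carbachol stimulus at about its EC50 of 1 µM final; % is set by controls: 0 for no effect and ±100 for the full control effect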). The following applies: Jurkat NFAT-bla M1, carbachol, beta-lactamase ratio, 5 h; at 7.69 µM (top of the series) unless noted. In a few lines: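 Jurkat cells carrying an NFAT-driven β-lactamase reporter and co-transfected muscarinic M1 receptor were treated with compound plus carbachol (1 uM final, an EC50 level) for 5 h at 37 °C. CCF4 loading followed for 1 h at RT; 460/530 nm ratio gave %activity.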

Experiment [4] is described as follows: Stat Signaling Pathway (AID 446; active = well fitted curve in either direction with a large enough effect, not every such curve was filed as active;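 note: ME-180 cervical cancer cells given 40 pM IL-6 alongside compound; SIE-controlled beta-lactamase reporter measured as 460/530 nm FRET emission ratio; % is set by controls: 0 for no effect and ±100 for the full control effect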). The following applies: ME-180 SIE beta-lactamase reporter, IL-6 stimulated, 5 h; at 7.69 µM (top of the series) unless noted. In a few lines:
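ME-180 SIE-bla cells; overnight plating; cpd + IL-6 40 pM, 5 h, 37 C; LiveBLAzer 2.5 h RT; 460/530 nm emission ratio. Normalized to 300 pM IL-6 and 125 nM JAK inhibitor controls.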

For experiment [5], the target named is Glucocorticoid receptor (Homo sapiens) (UniProt P04150). Kind of experiment: GR-GFP Redistribution (AID 450;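 active = compounds whose dose series gives a full or clear partial fitted curve of increased nuclear translocation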; note: potency is the fitted concentration of half-maximal effect). The following applies: U2OS GR-GFP nuclear translocation, laser cytometry, 2 h.
Experiment [6] has the same target. Kind of experiment: GR-EFC Redistribution (AID 451; calls by dose curve; note: potency is the fitted concentration of half-maximal effect). The following applies: CHO-K1 GR-EFC translocation, beta-gal luminescence, 2 h. In a few lines: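 CHO-K1 cells stably expressing nuclear-localized β-gal enzyme acceptor and GR fused C-terminally to the enzyme donor fragment; ligand-driven nuclear translocation restores β-gal by complementation. Compounds titrated up to 46 uM final, 2 h at 37 °C; luminescence read.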

Experiment [7] has as its target Mitogen-activated protein kinase 10 (Mus musculus) (UniProt Q61831). In words: JNK3 AlphaScreen Assay (AID 530; active = well fitted curve in either direction with a large enough effect, not every such curve was filed as active;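 note: kinase came from lysate of stimulated human HepG2 cells; signal reports phosphorylation of biotinylated GST-cJun 1-79 at Ser73 with 10 µM ATP; % is set by controls: 0 for no effect and ±100 for the full control effect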). The following applies: JNK3 lysate, c-Jun phosphorylation; series mostly up to 57.1 µM. In a few lines: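 Inhibitors reduce antibody binding to phosphorylated biotin-cJun, lowering AlphaScreen luminescence. Lysates from HepG2 cells pre-activated by IL-1beta plus TNF-alpha supplied JNK3; compounds were titrated.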

The target of experiment [8] is Cytochrome P450 3A4 (Homo sapiens) (UniProt P08684). In words: qHTS Assay for Activators of Cytochrome P450 3A4 (AID 885). Note: nearly all actives have a fitted effect of over 65% in size. The following applies: recombinant CYP3A4, Luciferin-PPXE luminescence, 60 min; series mostly up to 57.1 µM. In a few lines: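 20nM CYP3A4 + 25uM Luciferin-PPXE (=KM), 200mM KPO4; cpd 10 min RT; NADPH regen, 60 min RT; stop w/ detection buffer, 20 min; luminescence. Normalized to 57 uM ketoconazole.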

Experiment [9] is described as follows: qHTS Assay for Lipid Storage Modulators (AID 1519; calls by dose curve). The following applies: Drosophila S3 cells, BODIPY lipid droplet/cell ratio, laser cytometry, cells loaded with oleic acid; for activity change, negative = inhibition: at 57.5 µM (top of the series). In a few lines:
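Cells seeded at 5,000 per well were treated with compounds over a concentration series and loaded with oleic acid (400 uM, as added). Lipid droplet fluorescence (488 nm excitation, 500-530 nm channel) was read by laser-scanning cytometry and normalized to 20 uM Triacsin C.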

In experiment [10] the target is Dual specificity protein kinase CLK4 (Homo sapiens) (UniProt Q9HAZ1). Kind of experiment: qHTS Assay for Inhibitors of CDC-like Kinase 4 (Kinase-Glo Assay) (AID 1770). Note: % is set by controls: 0 for no effect and ±100 for the full control effect; nearly all actives have a fitted effect of over 65% in size. The settings on record: recombinant Clk4, Kinase-Glo ATP depletion luminescence; series mostly up to 66.7 µM. A digest of the protocol:
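Luminescent ATP-depletion read-out (Kinase-Glo) after 4.5 h room-temperature reaction of Clk4 (25 nM final) with RS peptide (100 uM) and ATP (1 uM), pH 7.5 Tris buffer with MgCl2 and DTT.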

Experiment [11] shares this target. Kind of experiment: qHTS Assay for Inhibitors of CDC-like Kinase 4 (ADP-Glo Assay) (AID 1771). Note: % is set by controls: 0 for no effect and ±100 for the full control effect; nearly all actives have a fitted effect of over 70% in size. The settings on record: recombinant CLK4, ADP-Glo luminescence; series mostly up to 80 µM. In a few lines:
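Luminescence from ADP-Glo reports ADP produced by 25 nM Clk4 acting on 100 uM RS repeat peptide with 1 uM ATP over 1 hr at room temperature; residual ATP is depleted before ADP is converted to ATP for detection.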

Experiment [12] addresses Ubiquitin carboxyl-terminal hydrolase 1 (Homo sapiens) (UniProt O94782). In words: Inhibitors of USP1/UAF1: Pilot qHTS (AID 504865).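 Note: rhodamine fluorescence freed from ubiquitin-rhodamine substrate followed over time; top concentration of the series differs between compounds; % is set by controls: 0 for no effect and ±100 for the full control effect; nearly all actives have a fitted effect of over 35% in size.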 The settings on record: purified USP1/UAF1, Ub-rhodamine cleavage fluorescence; series mostly up to 54.9 µM. In a few lines:
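Deubiquitinase activity followed as kinetic rhodamine fluorescence release from 150 nM Ub-Rho. 1 nM USP1/UAF1 with compound, after 15 min room-temperature preincubation, in HEPES pH 7.8 buffer containing TCEP, EDTA, BSA and Tween-20.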

Experiment [13] can be described thus: Counterscreen qHTS for small molecule stabilizers of the endoplasmic reticulum resident proteome: GLuc-NoTag assay (AID 1508627).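 For activity change, negative = inhibition: 0% = thapsigargin alone and -100% = DMSO vehicle control.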 Note: potency is the fitted concentration of half-maximal effect. The settings on record: Gaussia luciferase NoTag secretion counterscreen, luminescence, thapsigargin 100 nM for final 4 h; series mostly up to 76.4 µM. In a few lines:
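SH-SY5Y cells stably expressing constitutively secreted GLuc (no SERCaMP tag) were pre-incubated 5 h, treated with compound for 19 h, then 100 nM thapsigargin for 4 h at 37C; medium GLuc read by coelenterazine luminescence.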

Experiment [14] deals with Cytochrome P450 3A4 (Homo sapiens) (UniProt P08684). In words: qHTS Assay for Inhibitors and Substrates of Cytochrome P450 3A4 (AID 884). Note: potency is the fitted concentration of half-maximal effect; nearly all actives have a fitted effect of over 50% in size. The following applies: recombinant CYP3A4, Luciferin-PPXE luminescence; series mostly up to 57.1 µM. In a few lines:
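20 nM human CYP3A4 with 25 uM Luciferin-PPXE (at KM) in 200 mM KPO4, preincubated 10 min with compound; NADPH regeneration started a 60 min RT reaction. Luciferin detected by luminescence, normalized to 57 uM ketoconazole as full inhibition.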

Experiment [15] is described as follows: qHTS Assay for Identification of Small Molecule Agonists for Hypoxia Response Element Signaling Pathway (AID 914; active = well fitted activation curve with a large enough effect in the signal ratio, with a control signal flat, not every such curve was filed as active; the % refers to the signal ratio; note: % of control where 0% means no effect). The following applies: ME-180 (cervical carcinoma) HRE-bla reporter, beta-lactamase ratio, CoCl2, 17 h; activation: stronger effect = higher value. A digest of the protocol: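 Reporter activity (beta-lactamase, CCF4 460nm/530nm ratio) in HRE-bla ME-180 cells is recorded after 17 h compound exposure with EC50 CoCl2 at 37 degrees Celsius. AC50 values come from titration data.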

Experiment [16] is described as follows: Confirmatory qHTS for small molecule stabilizers of the endoplasmic reticulum resident proteome: Secreted ER Calcium Modulated Protein (SERCaMP) assay (AID 1508628). Note: potency is the fitted concentration of half-maximal effect; nearly all actives have a fitted effect of over 40% in size. The following applies: SERCaMP secreted luciferase ER calcium/proteostasis reporter; series mostly up to 76.3 µM. A digest of the protocol: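 SH-SY5Y cells stably expressing GLuc-SERCaMP, treated 16 h with compound (primary 1.53, 7.67, 38.3 uM; confirmation 11 concentrations, up to 76.6 uM), then 100 nM thapsigargin for 4 h. Secreted Gaussia luciferase in medium read by coelenterazine luminescence.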

Experiment [17] in a line: Cell Viability qHTS for small molecule stabilizers of the endoplasmic reticulum resident proteome (AID 1508629). The settings on record: cell viability counter-screen, 100 nM thapsigargin for final 4 h.
The target in experiment [18] is 3',5'-cyclic-AMP phosphodiesterase 4B (Homo sapiens) (UniProt Q07343). Kind of experiment: qHTS Assay for Inhibitors of PDE-IV (AID 607; active = well fitted activation curve with a large enough effect in the main read-out, with a control signal flat, not every such curve was filed as active; note: % of control where 0% means no effect). The settings on record: HEK293 ACTOne CNG channel cells, membrane potential fluorescence; series mostly up to 22.9 µM. A digest of the protocol:
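ACTOne HEK293 cells carry a modified cAMP-gated CNG channel and express endogenous PDE4; plated 1000 cells/well, compounds up to 22.9 uM final. Membrane-potential dye fluorescence (ex 535/em 590) was read; parental cells received 10 uM forskolin + 100 uM RO 20-1724.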

The target in experiment [19] is Cytochrome P450 1A2 (Homo sapiens) (UniProt P05177). Kind of experiment: p450-cyp1a2 (AID 410; calls by dose curve; note: potency is the fitted concentration of half-maximal effect). The following applies: recombinant CYP1A2, luciferin-ME demethylation, luminescence; series mostly up to 57 µM. A digest of the protocol:
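Luminescent readout of luciferin formed from Luciferin-ME by human CYP1A2; data normalized against complete inhibition by 57 uM furafylline. Enzyme 20nM, substrate 100uM at Km, 100mM KPO4 buffer, 60 min reaction at room temperature.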

Experiment [20] deals with Dual specificity protein kinase CLK4 (Homo sapiens) (UniProt Q9HAZ1). Kind of experiment: qHTS Assay for Inhibitors of CDC-like Kinase 4 (ADP-FP Assay) (AID 1795).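 Note: recombinant human CLK4 phosphorylating RS repeat peptide at 1 µM ATP; % is set by controls: 0 for no effect and ±100 for the full control effect; nearly all actives have a fitted effect of over 60% in size.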 The following applies: Transcreener ADP fluorescence polarization; series mostly up to 50 µM. A digest of the protocol: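 Kinase activity was measured as ADP production using Transcreener orange tracer (4 nM) and ADP antibody (1 ug/mL) fluorescence polarization, with ADP calculated from a calibration curve. The 1 h reaction contained 6.25 nM Clk4, 1 uM ATP and 100 uM RS peptide at pH 7.5 with Mg2+.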

Setting [21] is: measured here: cell count channel max response.
The mark [22] stands for this setting: measured here: lipid channel max response.

Results filed as inconclusive are left out. Activity calls are given as the source filed them. Unless noted, calls come from the whole dose curve; as a rule, active = well fitted curve in the direction sought with a large enough effect; inconclusive = small, poorly fitted or top-dose-only effect, or another doubt; inactive = no such curve, though single readings can be large; an effect the other way counts as inactive or inconclusive.

Chain of 3',5'-cyclic-AMP phosphodiesterase 4B (Homo sapiens) (Q07343 whole entry, looked up): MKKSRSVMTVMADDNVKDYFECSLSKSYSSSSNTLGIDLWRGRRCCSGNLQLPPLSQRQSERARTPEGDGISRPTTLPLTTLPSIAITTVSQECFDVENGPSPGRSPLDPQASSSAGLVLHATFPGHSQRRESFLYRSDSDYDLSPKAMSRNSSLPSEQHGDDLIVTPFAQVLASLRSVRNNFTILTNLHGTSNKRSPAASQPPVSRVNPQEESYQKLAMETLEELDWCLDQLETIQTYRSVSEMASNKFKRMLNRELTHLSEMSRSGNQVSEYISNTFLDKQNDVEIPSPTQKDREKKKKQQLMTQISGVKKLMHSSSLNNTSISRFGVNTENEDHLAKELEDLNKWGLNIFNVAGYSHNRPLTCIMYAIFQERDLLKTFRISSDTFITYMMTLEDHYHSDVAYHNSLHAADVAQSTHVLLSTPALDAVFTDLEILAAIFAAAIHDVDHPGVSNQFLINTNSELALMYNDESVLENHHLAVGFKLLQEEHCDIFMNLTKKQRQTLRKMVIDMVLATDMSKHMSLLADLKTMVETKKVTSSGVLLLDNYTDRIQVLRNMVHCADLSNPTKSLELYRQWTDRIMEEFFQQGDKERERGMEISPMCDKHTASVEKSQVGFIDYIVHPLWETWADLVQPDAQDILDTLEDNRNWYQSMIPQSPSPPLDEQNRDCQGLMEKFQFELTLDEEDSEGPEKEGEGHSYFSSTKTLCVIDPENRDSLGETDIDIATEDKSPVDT
Chain of Dual specificity protein kinase CLK4 (Homo sapiens) (Q9HAZ1 whole entry, looked up): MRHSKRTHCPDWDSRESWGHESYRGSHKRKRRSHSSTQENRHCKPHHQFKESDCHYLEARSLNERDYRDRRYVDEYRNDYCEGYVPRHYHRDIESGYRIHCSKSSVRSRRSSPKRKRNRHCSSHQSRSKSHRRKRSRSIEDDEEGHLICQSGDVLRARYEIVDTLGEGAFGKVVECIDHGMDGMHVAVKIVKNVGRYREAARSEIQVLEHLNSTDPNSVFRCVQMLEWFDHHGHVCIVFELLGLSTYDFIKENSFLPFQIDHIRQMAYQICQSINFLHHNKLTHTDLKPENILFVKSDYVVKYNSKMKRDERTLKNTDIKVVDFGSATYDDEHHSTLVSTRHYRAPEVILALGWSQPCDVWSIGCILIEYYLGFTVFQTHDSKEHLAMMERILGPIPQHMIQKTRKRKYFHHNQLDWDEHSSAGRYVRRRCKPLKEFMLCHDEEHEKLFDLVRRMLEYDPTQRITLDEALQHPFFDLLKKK
Chain of Lysosomal acid glucosylceramidase (Homo sapiens) (P04062 whole entry, looked up): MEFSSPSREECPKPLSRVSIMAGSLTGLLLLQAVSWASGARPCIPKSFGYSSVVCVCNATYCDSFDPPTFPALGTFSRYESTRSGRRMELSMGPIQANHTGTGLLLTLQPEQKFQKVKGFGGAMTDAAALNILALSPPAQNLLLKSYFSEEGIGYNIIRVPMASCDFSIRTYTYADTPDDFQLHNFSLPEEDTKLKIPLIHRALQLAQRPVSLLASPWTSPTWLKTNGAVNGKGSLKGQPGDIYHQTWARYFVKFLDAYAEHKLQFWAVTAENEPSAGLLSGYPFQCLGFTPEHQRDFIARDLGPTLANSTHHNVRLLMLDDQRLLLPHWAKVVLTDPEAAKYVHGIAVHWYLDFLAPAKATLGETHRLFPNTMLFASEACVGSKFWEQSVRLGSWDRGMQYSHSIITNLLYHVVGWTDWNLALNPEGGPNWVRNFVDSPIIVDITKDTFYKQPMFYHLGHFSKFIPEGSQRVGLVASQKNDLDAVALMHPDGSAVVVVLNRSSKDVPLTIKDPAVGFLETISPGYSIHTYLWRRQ
Chain of Glucocorticoid receptor (Homo sapiens) (P04150 whole entry, looked up, the tested form may be a part): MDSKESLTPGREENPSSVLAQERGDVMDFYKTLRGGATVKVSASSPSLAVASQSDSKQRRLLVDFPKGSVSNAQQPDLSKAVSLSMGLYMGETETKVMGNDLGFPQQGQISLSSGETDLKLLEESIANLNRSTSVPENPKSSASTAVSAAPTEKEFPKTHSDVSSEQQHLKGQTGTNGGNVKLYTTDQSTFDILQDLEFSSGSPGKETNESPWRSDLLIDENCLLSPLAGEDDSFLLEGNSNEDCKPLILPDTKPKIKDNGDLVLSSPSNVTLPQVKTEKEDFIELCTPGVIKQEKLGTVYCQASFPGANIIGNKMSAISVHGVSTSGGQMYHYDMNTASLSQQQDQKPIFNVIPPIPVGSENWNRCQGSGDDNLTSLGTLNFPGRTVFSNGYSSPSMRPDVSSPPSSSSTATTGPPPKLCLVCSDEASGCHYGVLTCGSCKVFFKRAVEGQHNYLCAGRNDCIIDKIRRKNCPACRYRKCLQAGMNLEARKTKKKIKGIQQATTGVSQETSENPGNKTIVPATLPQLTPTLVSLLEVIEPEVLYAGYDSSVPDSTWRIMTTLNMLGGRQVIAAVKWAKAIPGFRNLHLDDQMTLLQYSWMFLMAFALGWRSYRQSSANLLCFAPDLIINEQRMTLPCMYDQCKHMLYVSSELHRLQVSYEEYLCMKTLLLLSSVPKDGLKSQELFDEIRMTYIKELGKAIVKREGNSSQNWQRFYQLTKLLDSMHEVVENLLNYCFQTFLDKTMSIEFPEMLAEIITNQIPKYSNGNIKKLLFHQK
Chain of Cytochrome P450 3A4 (Homo sapiens) (P08684 whole entry, looked up): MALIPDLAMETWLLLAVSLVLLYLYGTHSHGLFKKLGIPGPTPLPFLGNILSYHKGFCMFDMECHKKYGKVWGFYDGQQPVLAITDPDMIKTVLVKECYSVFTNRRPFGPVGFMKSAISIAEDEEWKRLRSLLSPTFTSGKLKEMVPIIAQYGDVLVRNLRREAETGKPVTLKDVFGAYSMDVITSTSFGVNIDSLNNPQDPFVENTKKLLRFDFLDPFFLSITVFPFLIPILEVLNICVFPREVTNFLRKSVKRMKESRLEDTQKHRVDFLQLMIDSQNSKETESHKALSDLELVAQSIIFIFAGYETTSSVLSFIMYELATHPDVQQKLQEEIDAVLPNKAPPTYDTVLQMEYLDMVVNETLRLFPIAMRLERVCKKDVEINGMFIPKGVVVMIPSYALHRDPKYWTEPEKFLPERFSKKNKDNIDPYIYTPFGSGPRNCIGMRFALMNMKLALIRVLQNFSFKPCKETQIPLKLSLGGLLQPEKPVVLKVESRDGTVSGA
Chain of Ubiquitin carboxyl-terminal hydrolase 1 (Homo sapiens) (O94782 whole entry, looked up): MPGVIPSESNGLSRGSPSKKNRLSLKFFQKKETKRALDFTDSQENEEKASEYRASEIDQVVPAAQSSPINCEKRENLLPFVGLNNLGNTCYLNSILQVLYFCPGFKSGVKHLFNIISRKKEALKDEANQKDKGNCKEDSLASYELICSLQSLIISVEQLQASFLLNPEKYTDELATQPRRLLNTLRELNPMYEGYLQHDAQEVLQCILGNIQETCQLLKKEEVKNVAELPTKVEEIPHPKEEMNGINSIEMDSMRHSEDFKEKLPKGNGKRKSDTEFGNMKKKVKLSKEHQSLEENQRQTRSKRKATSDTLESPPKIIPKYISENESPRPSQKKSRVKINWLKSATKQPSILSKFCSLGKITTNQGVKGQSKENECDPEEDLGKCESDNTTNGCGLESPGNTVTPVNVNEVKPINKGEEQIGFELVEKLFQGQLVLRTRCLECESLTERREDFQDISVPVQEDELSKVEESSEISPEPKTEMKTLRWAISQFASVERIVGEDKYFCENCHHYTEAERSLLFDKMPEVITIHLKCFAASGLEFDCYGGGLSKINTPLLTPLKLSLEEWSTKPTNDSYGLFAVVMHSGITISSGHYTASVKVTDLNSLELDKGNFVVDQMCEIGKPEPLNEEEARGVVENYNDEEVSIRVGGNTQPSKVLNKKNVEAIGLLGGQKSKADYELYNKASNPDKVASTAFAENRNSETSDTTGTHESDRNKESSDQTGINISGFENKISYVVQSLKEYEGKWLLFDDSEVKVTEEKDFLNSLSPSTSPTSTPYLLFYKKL
Chain of Cytochrome P450 1A2 (Homo sapiens) (P05177 whole entry, looked up): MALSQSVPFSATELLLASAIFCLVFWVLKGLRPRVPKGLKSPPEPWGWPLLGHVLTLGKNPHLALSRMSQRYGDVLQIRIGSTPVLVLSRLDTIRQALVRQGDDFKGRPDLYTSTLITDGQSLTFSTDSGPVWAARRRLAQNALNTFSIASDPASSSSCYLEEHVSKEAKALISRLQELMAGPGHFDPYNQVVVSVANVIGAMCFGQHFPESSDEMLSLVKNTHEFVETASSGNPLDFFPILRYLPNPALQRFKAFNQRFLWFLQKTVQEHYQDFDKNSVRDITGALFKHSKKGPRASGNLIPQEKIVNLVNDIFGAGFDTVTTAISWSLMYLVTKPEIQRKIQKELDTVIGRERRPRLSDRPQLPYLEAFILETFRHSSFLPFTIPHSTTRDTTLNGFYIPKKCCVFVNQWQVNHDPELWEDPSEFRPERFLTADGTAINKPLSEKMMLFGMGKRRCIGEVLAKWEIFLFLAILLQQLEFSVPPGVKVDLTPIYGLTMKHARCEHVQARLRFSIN

Take `O=c1c(CCc2ccccc2)nc2cnc(N3CCNCC3)nc2n1C1CC1`: the values for the Potency in [1], in experiment [5] and in [6] were > 11.4 µM (inactive), > 9.22 µM (inactive) and > 46 µM (inactive), respectively. Further, the activity change, negative = inhibition in experiment [2] was -9.21% (inactive); in [3] it was -7.73% (inactive); in [9], 2.72% (inactive). The activity, negative = inhibition in experiment [4] was -12.8% (inactive). Moreover, the outcome in experiment [7] was inactive. Also, the Potency entry in experiment [8], in experiment [10], in experiment [11], in experiment [12] and in experiment [13] was “inactive” in each case. Besides, the max response in [9] (setting [21]) was determined as 16.7%; in experiment [9] (setting [22]), 18.1%.
Turning to `CN1CCN(c2ncc3nc(CCc4ccccc4)c(=O)n(Cc4ccc(F)cc4)c3n2)CC1`, the Potency in [1] was > 11.4 µM (inactive); in experiment [5] it was > 9.22 µM (inactive); in experiment [6] it was > 46 µM (inactive); in experiment [14] it was 5.01 µM (active); in experiment [16], 25.1 µM (active). For the same molecule, the activity change, negative = inhibition in experiment [2] is 4.85% (inactive); in experiment [3] it was -12.2% (inactive). Further, the activity, negative = inhibition in experiment [4] was -1.54% (inactive). For the same molecule, the molecule was classed as inactive in [7]. Also, the Potency result in experiment [8] and in experiment [13] was “inactive” in each case. Further, the activation in experiment [15] was -6.17% (inactive).
Turning to `COc1cccc(CN2CCN(C(=O)c3ccc(-c4ccccc4)cc3)CC2)c1OC`, the Potency entry in experiment [13] was “inactive”. Further, the max response in [17] is 10.7% (inactive).
In the case of `COc1ccc(Oc2ncc3nc(-c4ccccc4)c(=O)n(C4CC4)c3n2)cc1`, the Potency in [1] was > 11.4 µM (inactive); in experiment [5], > 9.22 µM (inactive); in experiment [6], > 46 µM (inactive). The activity change, negative = inhibition is -15.8% (inactive) in [2] and 5.68% (inactive) in experiment [3]. Also, the activity, negative = inhibition in [4] was -1.16% (inactive). Moreover, the molecule was called inactive in experiment [7]. In addition, the Potency entry in experiment [18] and in [13] was “inactive” each time. Besides, the max response in experiment [17] is 12.6% (inactive).
Consider `Cc1nc2cnc(N3CCN(C)CC3)nc2n(-c2ccccc2)c1=O`, for which the results for the activity change, negative = inhibition in experiment [2], in experiment [3] and in [9] were -10.2% (inactive), -6.35% (inactive) and 2.71% (inactive), respectively. Further, the Potency in [19] was 3.98 µM (active); in [5], > 9.22 µM (inactive); in experiment [6] it was > 46 µM (inactive). In addition, the activity, negative = inhibition in [4] was -7.64% (inactive). In experiment [7], the molecule was called inactive. The Potency result in experiment [18], in experiment [10], in experiment [11], in experiment [20], in experiment [12] and in [13] was “inactive” throughout. The max response in experiment [9] (setting [21]) was found to be 7.22%; in experiment [9] (setting [22]), 7.19%.
Regarding `COc1cccc(Cn2c(=O)c(C)nc3cnc(N4CCNCC4)nc32)c1`, the activity change, negative = inhibition in experiment [2] was 4.85% (inactive); in [3], -10.9% (inactive). Moreover, the activity, negative = inhibition in experiment [4] is -3.45% (inactive). Moreover, the Potency in [5] is > 9.22 µM (inactive); in experiment [6], > 46 µM (inactive); in experiment [13], 28.2 µM (active); in experiment [16] it was 35.5 µM (active). Further, the molecule was classed as inactive in [7]. In experiment [18], the Potency result was “inactive”.

(Values after PubChem BioAssay (NCATS).)
